Assay results as given in PubChem BioAssay (NCI).
Compounds without any hit were thinned out: in the full panel of roughly 79,000, 15% have a hit. Activity calls are given as the source filed them. Rule as the data show it: active = growth inhibition above about 70%; inactive = the rest.

Legend:
[1] = NCI Yeast Anticancer Drug Screen. Data for the wt1 strain (AID 149);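 also: 0% = growth of vehicle-treated wt1 cultures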; details: S. cerevisiae wt1 strain (SPY 50644) growth inhibition, hits give high values
How it was run: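 Using yeast strain wt1, compound-induced growth inhibition was determined against vehicle-treated cultures.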

[2] = NCI Yeast Anticancer Drug Screen. Data for the rad50EPP+ strain (AID 151);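 also: 0% = growth of vehicle-treated control cultures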; details: S. cerevisiae rad50 mutant strain, hits give high values
How it was run: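 Genetically defined yeast (rad50EPP+, DNA damage repair alteration) is grown with compound, and inhibition of growth is expressed relative to vehicle-treated controls.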

[3] = NCI Yeast Anticancer Drug Screen. Data for the mgt1 strain (AID 153); details: S. cerevisiae mgt1 mutant growth inhibition, hits give high values
How it was run: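 In the mgt1 strain, test compounds were added and growth inhibition was determined relative to vehicle-treated controls.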

[4] = NCI Yeast Anticancer Drug Screen. Data for the rad50 strain (AID 155);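 also: 0% = growth of vehicle-only cultures of the same strain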; details: S. cerevisiae rad50 strain growth inhibition, hits give high values
How it was run: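 Relative growth inhibition (compound vs vehicle) was measured in yeast with a defined repair-gene alteration.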

[5] = NCI Yeast Anticancer Drug Screen. Data for the mec2-1 strain (AID 157); details: S. cerevisiae mec2-1 strain, hits give high values
How it was run: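 Each compound was tested on mec2-1 yeast, a strain altered in DNA damage repair or cell cycle control. Growth inhibition is reported relative to vehicle.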

[6] = NCI Yeast Anticancer Drug Screen. Data for the rad14 strain (AID 159);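 also: 0% = growth of vehicle-treated control cultures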; details: S. cerevisiae rad14 strain growth inhibition, hits give high values
How it was run: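 Screen for anticancer potential: a yeast strain altered in DNA damage repair is grown with compound, and reduced growth is quantified against vehicle controls.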

[7] = NCI Yeast Anticancer Drug Screen. Data for the sgs1 mgt1 strain (AID 161);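 also: 0% = growth of cultures given vehicle only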; details: S. cerevisiae sgs1 mgt1 strain, hits give high values
How it was run: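 Genetically altered yeast, compound exposure, growth inhibition relative to vehicle.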

[8] = NCI Yeast Anticancer Drug Screen. Data for the CLN2oe strain (AID 163);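 also: 0% = growth of vehicle-only control cultures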; details: S. cerevisiae CLN2oe strain, hits give high values
How it was run: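 First, the altered yeast strain was treated with each compound; second, its growth was measured; finally, inhibition was derived by comparison with vehicle controls.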

[9] = NCI Yeast Anticancer Drug Screen. Data for the cln2 rad14 strain (AID 165);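 also: 0% = growth equal to vehicle treated cultures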; details: S. cerevisiae cln2 rad14 strain, hits give high values
How it was run: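 Test compounds were added to cln2 rad14 yeast cultures; inhibition of growth was then determined by comparison with vehicle treatment.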

[10] = NCI Yeast Anticancer Drug Screen. Data for the bub3 strain (AID 167); details: S. cerevisiae bub3 mutant strain, hits give high values
How it was run: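 Screening used yeast with an engineered genetic alteration affecting cell cycle control. Compound-exposed cultures were compared with vehicle cultures, and reduced growth was taken as inhibition.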

[11] = NCI Yeast Anticancer Drug Screen. Data for the wt2 strain (AID 169);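 also: 0% = growth of vehicle-treated yeast cultures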; details: S. cerevisiae wt2 strain growth inhibition, hits give high values
How it was run: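 The panel's yeast strains carry defined changes in DNA repair or cell cycle genes. Each strain is grown with compound, and growth loss is scored relative to vehicle.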

[12] = NCI Yeast Anticancer Drug Screen. Data for the mlh1 strain (AID 171);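 also: 0% = growth of vehicle-treated control cultures of the same strain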; details: S. cerevisiae mlh1 strain growth inhibition, hits give high values
How it was run: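 Inhibition values reflect reduced yeast growth in the presence of compound, referenced to vehicle controls, using a strain chosen for its alteration in DNA repair or cell cycle control.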

[13] = NCI Yeast Anticancer Drug Screen. Data for the sgs1 strain (AID 173);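 also: 0% = growth of vehicle-only control cultures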; details: S. cerevisiae sgs1 mutant, hits give high values
How it was run: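 Vehicle-treated cultures served as reference for growth inhibition of a yeast strain altered in DNA damage repair or cell cycle control after compound exposure.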

[14] = NCI Yeast Anticancer Drug Screen. Data for the mlh1 rad18 strain (AID 175); details: S. cerevisiae mlh1 rad18 strain growth inhibition, hits give high values
How it was run: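 Inhibition values reflect reduced growth of mutant yeast versus vehicle-treated controls following compound exposure; the mutations affect DNA damage repair.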

[15] = NCI Yeast Anticancer Drug Screen. Data for the rad18 strain (AID 177); details: S. cerevisiae rad18 mutant growth inhibition, hits give high values
How it was run: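 Steps: expose repair-mutant yeast to compound; measure growth; express as inhibition relative to vehicle control.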

[16] = at 5.0 µM (retest, dose inferred, filed as 0.5)
[17] = at 50.0 µM (retest, dose inferred, filed as 5.0)

Measured: growth inhibition

c1cc(Nc2ccc3c(c2)OCO3)c2cc(C3CCCCC3)ccc2n1
inactive: [1]; at 1.2 µM 0% | [1]; at 3.7 µM 0% | [1]; at 11.0 µM -4% | [1]; at 33.0 µM -6% | [1]; at 100.0 µM 34% | [2]; at 1.2 µM 1% | [2]; at 3.7 µM -2% | [2]; at 11.0 µM -2% | [2]; at 33.0 µM -3% | [2]; at 100.0 µM 23% | [3]; at 1.2 µM -2% | [3]; at 3.7 µM -4% | [3]; at 11.0 µM -3% | [3]; at 33.0 µM -6% | [4]; at 1.2 µM 19% | [4]; at 3.7 µM -14% | [4]; [16] 4% | [4]; at 11.0 µM 5% | [4]; at 33.0 µM 5% | [4]; [17] 48% | [5]; at 1.2 µM -3% | [5]; at 3.7 µM -2% | [5]; [16] -8% | [5]; at 11.0 µM -4% | [5]; at 33.0 µM -2% | [5]; [17] 23% | [6]; at 1.2 µM 5% | [6]; at 3.7 µM 5% | [6]; at 11.0 µM 7% | [6]; at 33.0 µM 15% | [7]; [16] 0% | [7]; [17] 46% | [8]; at 1.2 µM 1% | [8]; at 3.7 µM 3% | [8]; at 11.0 µM -1% | [8]; at 33.0 µM 4% | [8]; at 100.0 µM 52% | [9]; [16] 40% | [9]; [17] 46% | [10]; at 1.2 µM -1% | [10]; at 3.7 µM -3% | [10]; [16] 10% | [10]; at 11.0 µM -2% | [10]; at 33.0 µM 8% | [11]; at 1.2 µM 0% | [11]; at 3.7 µM -1% | [11]; at 11.0 µM -2% | [11]; at 33.0 µM 0% | [12]; at 1.2 µM -1% | [12]; at 3.7 µM -1% | [12]; at 11.0 µM -2% | [12]; at 33.0 µM 2% | [13]; at 1.2 µM -1% | [13]; at 3.7 µM -2% | [13]; at 11.0 µM -7% | [13]; at 33.0 µM 5% | [14]; [16] 7% | [15]; at 1.2 µM -3% | [15]; at 3.7 µM -7% | [15]; at 11.0 µM -14% | [15]; at 33.0 µM -16%
active: [3]; at 100.0 µM 85% | [4]; at 50.0 µM 99.3% | [4]; at 100.0 µM 73% | [5]; at 50.0 µM 99.5% | [5]; at 100.0 µM 72% | [6]; at 100.0 µM 78% | [7]; at 50.0 µM 99.2% | [9]; at 50.0 µM 98.7% | [10]; [17] 98% | [10]; at 50.0 µM 98.6% | [10]; at 100.0 µM 74% | [11]; at 100.0 µM 81% | [12]; at 100.0 µM 82% | [13]; at 100.0 µM 86% | [14]; [17] 73% | [14]; at 50.0 µM 99.5% | [15]; at 100.0 µM 85%

COc1ccc(/C=C2\CCc3ccccc3C2=O)cc1OC
active: [1]; at 100.0 µM 88% | [3]; at 100.0 µM 89% | [4]; at 50.0 µM 83.3% | [4]; at 100.0 µM 82% | [5]; at 100.0 µM 90% | [6]; at 100.0 µM 80% | [7]; at 50.0 µM 84.8% | [8]; at 100.0 µM 92% | [10]; at 33.0 µM 76% | [10]; [17] 95% | [10]; at 50.0 µM 87.6% | [10]; at 100.0 µM 94% | [11]; at 100.0 µM 91% | [12]; at 33.0 µM 79% | [12]; at 100.0 µM 91% | [13]; at 100.0 µM 93% | [14]; [17] 91% | [15]; at 100.0 µM 88%
inactive: [1]; at 1.2 µM -13% | [1]; at 3.7 µM -2% | [1]; at 11.0 µM -11% | [1]; at 33.0 µM 24% | [2]; at 1.2 µM -24% | [2]; at 3.7 µM -26% | [2]; at 11.0 µM 1% | [2]; at 33.0 µM 32% | [2]; at 100.0 µM 40% | [3]; at 1.2 µM 2% | [3]; at 3.7 µM 5% | [3]; at 11.0 µM 21% | [3]; at 33.0 µM 67% | [4]; at 1.2 µM 3% | [4]; at 3.7 µM -2% | [4]; [16] 36% | [4]; at 11.0 µM -1% | [4]; at 33.0 µM 22% | [4]; [17] 51% | [5]; at 1.2 µM -36% | [5]; at 3.7 µM -8% | [5]; [16] -11% | [5]; at 11.0 µM -22% | [5]; at 33.0 µM 24% | [5]; [17] 66% | [5]; at 50.0 µM 60.3% | [6]; at 1.2 µM -16% | [6]; at 3.7 µM -13% | [6]; at 11.0 µM -20% | [6]; at 33.0 µM 19% | [7]; [16] 37% | [7]; [17] 68% | [8]; at 1.2 µM 21% | [8]; at 3.7 µM 22% | [8]; at 11.0 µM 29% | [8]; at 33.0 µM 37% | [9]; [16] 23% | [9]; [17] 48% | [9]; at 50.0 µM 60.9% | [10]; at 1.2 µM 24% | [10]; at 3.7 µM 29% | [10]; [16] 25% | [10]; at 11.0 µM 51% | [11]; at 1.2 µM -38% | [11]; at 3.7 µM -25% | [11]; at 11.0 µM -28% | [11]; at 33.0 µM 53% | [12]; at 1.2 µM 20% | [12]; at 3.7 µM 29% | [12]; at 11.0 µM 26% | [13]; at 1.2 µM -6% | [13]; at 3.7 µM -26% | [13]; at 11.0 µM -12% | [13]; at 33.0 µM 35% | [14]; [16] 10% | [14]; at 50.0 µM 63.5% | [15]; at 1.2 µM -20% | [15]; at 3.7 µM -10% | [15]; at 11.0 µM -18% | [15]; at 33.0 µM 19%
